This is an account of results in PubChem BioAssay.

The experiment can be described thus: probe aLAP1 signal on lysate-treated microarray – cell lysate, small-molecule microarray, COS7 lysate, primary screen (AID 1124).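 Note: lysate comes from COS7 cells expressing LAP1 and is applied at 0.3 µg/mL; score merges spot fluorescence near 667 nm with signal-to-noise over triplicate slides.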 The following applies: probe aLAP1, fluorescence, higher = more signal.
`CCCC=C(CCC)[C@@H](NS(=O)(=O)c1ccc(-c2ccccc2)cc1)c1ccc(C(=O)OC)cc1`: the composite z-score stood at 0.515.

For `COc1ccc([Si](C)(C)[C@@H]2[C@@H](CC(=O)N(CCO)Cc3ccccc3)O[C@]3(C(=O)N(Cc4cccc(N5CCC5=O)c4)c4ccccc43)[C@H]2C)cc1`, the composite z-score is 1.95.

In the case of `CCC1=C2CN(Cc3ccccc3Br)[C@@H]([C@@H](O)Cc3ccccc3)C2C=CCC1` (some centres undefined), the composite z-score was -0.0566. Under `CO[C@H]1COC(=O)[C@H](C)COC(=O)[C@H](Cc2ccccc2)NC(=O)CC=C[C@H]1C` stands 0.266. With `Cc1ccc(S[C@]2(C(=O)NC3CC3)CC(=O)N(Cc3cc(C(F)(F)F)cc(C(F)(F)F)c3)[C@@H]2c2ccc(CO)cc2)cc1`, the composite z-score was 1.13. Compound `CCCC[C@@H]1C[C@H]1[C@@H](NC(=O)c1cccs1)c1ccc(Cl)cc1` had a composite z-score of -0.0875. `COC(=O)C(CC#Cc1ccc2c(c1)[C@]1(C(=O)N2)[C@H](C(=O)N2CCCCCCC2)[C@H]2C(=O)O[C@H](c3ccccc3)[C@H](c3ccccc3)N2[C@@H]1c1ccc(O)cc1)C(=O)OC` displayed a composite z-score of 0.39.

`CC(C)N1CC=CC23O[C@@H]4/C=C\CCCOC(=O)C4[C@H]2C(=O)N(CCO)[C@@H]3C1=O` (some centres undefined) came in with a composite z-score of 1.43. `O=C1O[C@H](c2ccccc2)[C@H](c2ccccc2)N2[C@H]1[C@@H](C(=O)NC[C@H](O)c1ccccc1)[C@]1(C(=O)Nc3ccc(C#CC4=CCCCC4)cc31)[C@H]2c1ccc(OCCO)cc1` yielded a composite z-score of 0.402.

In turn, `Cc1ccc(S[C@]2(C(=O)NC(C)C)CC(=O)N(C3Cc4ccccc4C3)[C@@H]2c2ccc(CO)cc2)cc1` showed a composite z-score of 0.123. Under `Cc1ccc(S[C@]2(C(=O)NCCCN(C)C)CC(=O)N(Cc3ccccc3)[C@@H]2c2ccc(CO)cc2I)cc1` stands 0.755; under `COc1ccc([C@H]2C[C@H]3C(Br)=C[C@]2(OC)C(=O)[C@]32CO2)cc1`, 0.542. For the compound `COC(=O)[C@H]1[C@@H]2COc3ccccc3[C@H]2N[C@H]1C(=O)OC`, the composite z-score amounted to 0.315. On to `C=CC[C@]1(C(N)=O)N=C(c2ccc(OCCCO)cc2)O[C@H]1c1ccccc1CN=[N+]=[N-]`, for which the composite z-score stood at 0.623.

On to `CC(C)[Si](OCC[C@H]1O[C@]2(C(=O)N(Cc3ccccc3)c3ccccc32)[C@@H](C)[C@@H]1[Si](C)(C)O)(C(C)C)C(C)C`, for which the composite z-score was determined as 0.0893. Under `CC(C)[Si](OCCCNS(=O)(=O)c1ccc(Br)cc1)(C(C)C)C(C)C` stands 0.194; under `C=CCOC(=O)[C@@H]1[C@H]2C(=O)O[C@H](c3ccccc3)[C@H](c3ccccc3)N2[C@H](c2ccc(OCCOC(=O)[C@H]3C[C@H]4C(=O)N[C@@H](CCCCNC(C)=O)C(=O)N4[C@H]3c3ccc(O)cc3)cc2)[C@@]12C(=O)Nc1ccc(I)cc12`, 0.278; under `C[C@]1(C(=O)NCCN2CCOCC2)c2ccccc2C(=O)N(Cc2ccccc2)[C@H]1c1ccc(CO)cc1`, 0.389. Compound `C=CCN(C(=O)C1N(c2ccc(CCO)cc2)C(=O)C2C(C(=O)O)C3C=CC21O3)C(C)(C)C` (centres undefined) registered a composite z-score of -0.262. `CCOC(=O)C[C@H]1[C@H](OC(=O)Cc2ccc3c(c2)OCO3)[C@@H](NC(=O)c2ccc3ccccc3c2)c2cc(OCCCO)ccc2N1C(=O)Cc1ccc(OC)cc1` registered a composite z-score of -0.333.

`COc1ccc([Si](C)(C)[C@H]2[C@H](CCO)O[C@@]3(C(=O)N(Cc4ccc(N5CCCCC5=O)cc4)c4ccccc43)[C@@H]2C)cc1` came in with a composite z-score of 0.109. `COc1cc(CO)cc(I)c1O[C@H]1C=C(C(=O)NCCO)C[C@@H](N(CC2CCCCC2)C(=O)c2cc3ccccc3oc2=O)[C@@H]1O` registered a composite z-score of 0.379. `COC(=O)C1=CC(c2ccc(CO)cc2)=CC(C2CC2)N(Cc2sc3ccccc3c2Cl)C=C1C(=O)OC` (centres undefined) yielded a composite z-score of 0.58. As to `CSCC[C@@H]1NC(=O)CC=C[C@@H](C)COC(=O)[C@H](CCSC)NC(=O)CC=C[C@@H](C)COC1=O`, the composite z-score is -0.524. As to `COC(=O)[C@@]1(Cc2ccc(OC)cc2)[C@H]2c3cc(C(=O)N(C)C)n(CCc4ccc(OC)c(Br)c4)c3C[C@H]2CN1C(=O)c1ccccc1`, the composite z-score is 0.482.

As to `COCC(=C=CC[C@H](O)c1ccc(OCCO)cc1)C[C@H](O)c1ccccn1`, the composite z-score is -0.0662. `O=C(NCc1ccccc1)[C@@]1(Cc2ccccc2)COC(c2ccc(OCCCO)cc2)=N1` returned a composite z-score of 0.144. With `CO[C@@H]1COC(=O)[C@H](C)NC(=O)CC=C[C@@H](C)[C@H](OC)COC(=O)[C@H](C)NC(=O)CC=C[C@H]1C`, the composite z-score worked out at 0.0381.

`CCCC=C(CCC)[C@@H](NS(=O)(=O)c1ccc(C(F)(F)F)cc1)c1ccc(-c2ccccc2)cc1` yielded a composite z-score of 0.348.
